Among the test systems are SR leukemia; OVCAR-8 ovarian; OVCAR-5 ovarian; OVCAR-4 ovarian; SK-OV-3 ovarian; IGROV1 ovarian; OVCAR-3 ovarian; HS 578T breast; NCI/ADR-RES ovarian; T-47D breast; BT-549 breast; MDA-MB-435 melanoma; SW-620 colon; MCF7 breast; HCT-116 colon; HCC-2998 colon; KM12 colon; MDA-MB-468 breast; RPMI-8226 leukemia.
What all share (assay): NCI-60 one-dose screen, 48 h (100 = growth as untreated, 0 = no growth, -100 = all killed)
Details in all cases: 10 µM unless noted

The panel holds about 83,000 compounds, 20% with a hit somewhere; the sample as a whole holds those more often.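 Assay: single dose, 48 h. Readout: percent growth (0 = no net growth; negative = cell death). Active: <10.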 Calls of active or inactive are those of the source.

Turning to `Cc1cc2nc3c4ccccc4n(CC4=NCCN4)c3nc2cc1C`, the growth in the assay with SR leukemia was 0.0191% (active); with OVCAR-8 ovarian it was -21.1% (active); with OVCAR-5 ovarian it was -76.9% (active); in the assay with OVCAR-4 ovarian it was -0.803% (active); in the assay with SK-OV-3 ovarian, 15.6% (inactive); in the assay on IGROV1 ovarian, 16.1% (inactive). Further, the growth in the assay on OVCAR-3 ovarian was 55.2% (inactive); in the assay on HS 578T breast, 76.4% (inactive); in the assay with NCI/ADR-RES ovarian, 18.6% (inactive); in the assay with T-47D breast, 15.4% (inactive); with BT-549 breast it was 4.52% (active); with MDA-MB-435 melanoma, -86.6% (active). Further, the growth in the assay on SW-620 colon was -40.2% (active); in the assay on MCF7 breast, -90.5% (active); in the assay with HCT-116 colon, -92.8% (active); with HCC-2998 colon it was -46.6% (active); in the assay on KM12 colon, 43% (inactive).
As for `COc1cc(/C=C2\C(=N)N=C(SCc3nc4ccccc4[nH]3)NC2=O)ccc1O`, the growth in the assay on SR leukemia is 88.5% (inactive); in the assay on OVCAR-8 ovarian it was 101% (inactive); in the assay with OVCAR-5 ovarian, 109% (inactive); in the assay on OVCAR-4 ovarian it was 96.6% (inactive); in the assay on SK-OV-3 ovarian, 103% (inactive); with IGROV1 ovarian, 106% (inactive). For the same compound, the growth was 103% (inactive) in the assay with OVCAR-3 ovarian; 93.3% (inactive) in the assay with HS 578T breast; 99% (inactive) in the assay with NCI/ADR-RES ovarian; 107% (inactive) in the assay on BT-549 breast; 99.7% (inactive) in the assay with MDA-MB-435 melanoma; 95.6% (inactive) in the assay on SW-620 colon. Besides, the growth in the assay on MCF7 breast was 93.7% (inactive); in the assay on HCT-116 colon, 99.8% (inactive); with HCC-2998 colon it was 105% (inactive); in the assay with KM12 colon it was 106% (inactive).
With `O=C(NN1C(=O)/C(=C/C=C/c2ccc([N+](=O)[O-])o2)SC1=S)c1cccc(O)c1`, the growth in the assay with SR leukemia is 2.86% (active); with OVCAR-8 ovarian it was -80.3% (active); with OVCAR-5 ovarian, -98.5% (active); in the assay with OVCAR-4 ovarian, -100% (active); with SK-OV-3 ovarian, -80.9% (active); in the assay on IGROV1 ovarian it was -97.9% (active). The growth in the assay with OVCAR-3 ovarian is -100% (active); in the assay with HS 578T breast, -14.6% (active); with NCI/ADR-RES ovarian, -32.1% (active); with T-47D breast it was -44.1% (active); in the assay with BT-549 breast, -96% (active); in the assay with MDA-MB-435 melanoma it was -93.3% (active). Moreover, the growth is -71.1% (active) in the assay with SW-620 colon; -61.9% (active) in the assay with MCF7 breast; -77.1% (active) with HCT-116 colon; -94.8% (active) in the assay on HCC-2998 colon; -92.6% (active) in the assay with KM12 colon; -73.4% (active) in the assay with MDA-MB-468 breast.
On to `O=C(NN1C(=O)/C(=C/C=C/c2ccc([N+](=O)[O-])o2)SC1=S)c1ccccc1O`, for which the growth with SR leukemia was 3.37% (active); with OVCAR-8 ovarian, -68.2% (active); in the assay with OVCAR-5 ovarian, -98.8% (active); in the assay with OVCAR-4 ovarian, -100% (active); in the assay on SK-OV-3 ovarian it was -9.85% (active); with IGROV1 ovarian, -95.5% (active). The growth in the assay with OVCAR-3 ovarian was -100% (active); in the assay with HS 578T breast, -5.32% (active); in the assay with NCI/ADR-RES ovarian it was -0.0269% (active); with T-47D breast, -59.4% (active); in the assay with BT-549 breast it was -91.3% (active); with MDA-MB-435 melanoma, -89.7% (active). Besides, the growth in the assay on SW-620 colon was -69.5% (active); in the assay on MCF7 breast, -49.7% (active); with HCT-116 colon, -68.5% (active); in the assay with HCC-2998 colon it was -97% (active); with KM12 colon, -83.5% (active); in the assay on MDA-MB-468 breast, -75.4% (active).
As for `O=C(Cn1c2c(sc1=O)[C@H]1[C@@H](O)[C@@H](O)[C@H](O)[C@@H]1CS2)N1CCOCC1`, the growth with SR leukemia was 99.6% (inactive); with OVCAR-8 ovarian, 108% (inactive); in the assay with OVCAR-5 ovarian, 103% (inactive); in the assay on OVCAR-4 ovarian, 102% (inactive); in the assay with SK-OV-3 ovarian, 94.1% (inactive); in the assay with IGROV1 ovarian, 105% (inactive). The growth in the assay on OVCAR-3 ovarian was 105% (inactive); in the assay with HS 578T breast it was 93.3% (inactive); with NCI/ADR-RES ovarian it was 104% (inactive); in the assay on T-47D breast, 93.6% (inactive); in the assay with BT-549 breast, 99.3% (inactive); in the assay on MDA-MB-435 melanoma, 101% (inactive). Besides, the growth is 107% (inactive) in the assay with SW-620 colon; 98.4% (inactive) in the assay on MCF7 breast; 110% (inactive) with HCT-116 colon; 111% (inactive) in the assay with HCC-2998 colon; 103% (inactive) in the assay with KM12 colon; 105% (inactive) in the assay on MDA-MB-468 breast.
As to `COc1ccc2[nH]cc(-c3nc(N)nnc3-c3cn(C)c4ncccc34)c2c1`, the growth in the assay with SR leukemia is 33.5% (inactive); in the assay on OVCAR-8 ovarian it was 64.4% (inactive); in the assay on OVCAR-5 ovarian, 77.9% (inactive); in the assay on OVCAR-4 ovarian, 78% (inactive); in the assay with SK-OV-3 ovarian, 86.3% (inactive); in the assay on IGROV1 ovarian, 32.9% (inactive). Moreover, the growth with OVCAR-3 ovarian is 16.2% (inactive); with HS 578T breast, 37.2% (inactive); in the assay on NCI/ADR-RES ovarian it was 99% (inactive); in the assay on T-47D breast, 50.8% (inactive); with BT-549 breast, 36.5% (inactive); in the assay on MDA-MB-435 melanoma it was -1.52% (active). Further, the growth in the assay with SW-620 colon is 39.4% (inactive); with MCF7 breast, 25.6% (inactive); in the assay with HCT-116 colon it was 26.7% (inactive); with HCC-2998 colon, 80.2% (inactive); in the assay on KM12 colon, 16.6% (inactive); in the assay with MDA-MB-468 breast, 27.6% (inactive).
As for `COc1ccc(CCC2c3c(cc4c(c3OC)OCO4)CCN2C)cc1` (stereo not drawn), the growth in the assay on SR leukemia was -18.2% (active); with OVCAR-8 ovarian, -41.7% (active); in the assay with OVCAR-5 ovarian, -16.5% (active); with OVCAR-4 ovarian, 9.34% (active); in the assay on SK-OV-3 ovarian, -37.6% (active); in the assay with IGROV1 ovarian, -52.4% (active). Moreover, the growth with OVCAR-3 ovarian was -21.2% (active); in the assay with HS 578T breast, 11% (inactive); in the assay on NCI/ADR-RES ovarian, -54.5% (active); in the assay on T-47D breast, -43.1% (active); in the assay on BT-549 breast, -69.9% (active); in the assay on MDA-MB-435 melanoma, -66.2% (active). Moreover, the growth in the assay on SW-620 colon is -78.1% (active); in the assay on MCF7 breast, -82.3% (active); in the assay with HCC-2998 colon it was -78.8% (active); in the assay on KM12 colon, -37.3% (active); in the assay on MDA-MB-468 breast it was -81.5% (active).
With `COC(=O)C[C@](O)(CCCC(C)(C)O)C(=O)O[C@H]1C(OC)=C[C@@]23CCCN2CCc2cc4c(cc2[C@@H]13)OCO4`, the growth in the assay on SR leukemia is -25% (active); in the assay on RPMI-8226 leukemia it was -18.1% (active); in the assay with OVCAR-8 ovarian it was -34.8% (active); with SK-OV-3 ovarian, 2% (active); in the assay on IGROV1 ovarian, -15.7% (active); in the assay with OVCAR-3 ovarian, -28.5% (active). For the same compound, the growth is -26% (active) in the assay on HS 578T breast; 96.3% (inactive) with NCI/ADR-RES ovarian; -7.62% (active) in the assay with T-47D breast; -29.9% (active) with BT-549 breast; -26.8% (active) with MDA-MB-435 melanoma; -22.2% (active) in the assay with SW-620 colon. Further, the growth in the assay with MCF7 breast was -17.7% (active); in the assay on HCT-116 colon, -29.4% (active); with HCC-2998 colon, -61.3% (active); in the assay on KM12 colon, -15.6% (active).
